Screening data from PubChem.
KB-3-1 tox – kills parental KB-3-1 adenocarcinoma cells. KB-3-1 viability, CellTiter-Glo ATP luminescence, 72 h. Potency, µM (top dose mostly 46.1 µM), usual class: cytotoxic. 400,000 compounds, 1.4% hits; also: % is scaled to controls: 0 for no effect and ±100 for the full control effect; nearly all actives have a fitted effect of over 60% in size
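Here the drug-naive KB-3-1 line serves as comparator for MDR sub-line selectivity; cells received compound titrations, 72 h at 37 °C, then CellTiter-Glo readout.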
ELG1 repair inh – ELG1-dependent DNA repair inhibition | HEK293T ELG1-luciferase reporter, luminescence, 16 h; DNA damage induced by 5-fluorouridine | Potency, µM (highest dose often 46.1 µM), for the others: top-dose activity change, negative = inhibition, usual class: inhibitors | 330,000 compounds, 2.3% hits; also: % is scaled to controls: 0 for no effect and ±100 for the full control effect; nearly all actives have a fitted effect of over 55% in size
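In this reporter screen, reduction of luminescence relative to DMSO vehicle indicated activity. Compounds and 5-fluorouridine were added together to 2,000 cells per well, incubated for 16 hr at 37 °C, then developed with ONE-Glo.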
MCF10A rerep – induces DNA re-replication in MCF 10a normal breast cells | MCF 10A DNA re-replication, Hoechst nuclear intensity, 48 h | Potency, µM (titrated, usually from 46.1 µM), for inactives: at the highest dose activity, positive = re-replication, hits mostly activators | 350,000 compounds, 2.9% hits | AID 624296; also: % of control where 0% means no effect; nearly all actives have a fitted effect of over 50% in size
KB-V1 cytotox – KB-V1 MDR subline cytotoxicity. KB-V1 MDR cells viability, CellTiter-Glo, 72 h. Potency, µM (doses to about 46.1 µM), most hits filed as cytotoxic. 400,000 compounds, 3.4% hits. AID 1347076; also: % is scaled to controls: 0 for no effect and ±100 for the full control effect; nearly all actives have a fitted effect of over 60% in size
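Following 72 h at 37 degrees C with compound, KB-V1 cell viability was read by CellTiter-Glo luminescence, medium being phenol-red-free DMEM plus 10% FBS; concentration-response parameters came from normalized, curve-fitted qHTS data.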
SW480 rereplic – inducers of DNA re-replication in SW480 colon cancer cells. SW480 DNA re-replication, Hoechst DNA content imaging, 48 h. Potency, µM (highest dose often 46.1 µM), for inactives: at the highest dose re-replication activation, hits mostly activators. 340,000 compounds, 1.8% hits. AID 624297; also: % of control where 0% means no effect; nearly all actives have a fitted effect of over 55% in size
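Image-based read-out: total Hoechst fluorescence of nuclei (405 nm excitation, 500-530 nm emission), with hits raising the fraction of high-intensity nuclei. SW480 colon cells incubated 48 hr with compounds at 37 C.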
ELG1 FLuc counter – luciferase inhibition in cell-free luciferin readout for ELG1 hits | shares compounds with ELG1 repair inh | cell-free firefly luciferase luminescence counter-screen, ViewLux | Potency, µM (highest dose often 46.1 µM), for the others: at the highest dose activity change, negative = inhibition, hits mostly inhibitors | 350 compounds, 3% hits; also: % is scaled to controls: 0 for no effect and ±100 for the full control effect
ELG1-Luc inh – human ELG1 repair inhibition, luciferase-tagged ELG1 confirmation; shares compounds with ELG1 repair inh; HEK293T ELG1-luciferase levels, luminescence; cells co-treated with 5-fluorouridine; Potency, µM (doses to about 46.1 µM), for the others: at the highest dose activity change, negative = inhibition, actives largely listed as inhibitors; 670 compounds, 68% hits; also: % is scaled to controls: 0 for no effect and ±100 for the full control effect; nearly all actives have a fitted effect of over 55% in size
ELG1-Luc MMS – MMS-stimulated human ELG1 repair inhibition, confirmed; shares compounds with ELG1 repair inh; HEK293T luciferase-tagged ELG1 level, MMS stimulated; Potency, µM (highest dose often 46.1 µM), for inactives: top-dose activity change, negative = inhibition, hits mostly inhibitors; 670 compounds, 53% hits; AID 624249; also: % is scaled to controls: 0 for no effect and ±100 for the full control effect; nearly all actives have a fitted effect of over 60% in size
ELG1 5-FU – confirmation of ELG1 repair inhibitors: viability with 5FU; shares compounds with ELG1 repair inh; cell viability with 5-FU, ELG1-dependent repair; Potency, µM (doses to about 46.1 µM), for inactives: at the top dose activity change, negative = viability loss, most hits filed as cytotoxic; 670 tested, under 10 active; AID 624250;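 also: ELG1-luc HEK293T cells cotreated with 5-fluorouridine at 10 µM final; viability measured 16 h after compound addition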
ELG1 MMS viab – confirmation of ELG1 repair inhibitors: viability with MMS. shares compounds with ELG1 repair inh. Cell viability with MMS, ELG1-dependent DNA repair. Potency, µM (titrated, usually from 46.1 µM), without a hit: at the top dose activity change, negative = viability loss, hits mostly cytotoxic. 670 compounds, 33% hits. AID 624251;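 also: ELG1-luc HEK293T cells co-treated with 10 µM MMS; viability read 16 h after compound addition; % is scaled to controls: 0 for no effect and ±100 for the full control effect; nearly all actives have a fitted effect of over 60% in size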
ELG1 unstim viab – unstimulated viability counter-screen for ELG1 repair hits. shares compounds with ELG1 repair inh. cell viability counter-screen, unstimulated, luminescence. Potency, µM (titrated, usually from 45.9 µM), for the others: at the top dose activity change, negative = loss of viability, hits mostly cytotoxic. 900 compounds, 8% hits. AID 624252;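 also: compound exposure lasted 16 hours before reading; % is scaled to controls: 0 for no effect and ±100 for the full control effect; nearly all actives have a fitted effect of over 55% in size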
FLuc enzyme – firefly luciferase inhibition counter-screen | Potency, µM (titrated, usually from 57.5 µM), inactives show at the highest dose activity, negative = inhibition, actives largely listed as inhibitors | 350 compounds, 10% hits | purified firefly luciferase, luminescence counter-screen | AID 624253 | shares compounds with ELG1 repair inh; also: % is scaled to controls: 0 for no effect and ±100 for the full control effect
* marks the source's active call; other numbers are inactive results; i = inactive; ? = inconclusive; nt = not tested or not shown. Compounds with a hit are over-represented: about 8.1% of the library has one in this group of screens. Calls follow the shape of the dose curve; as a rule, active = well fitted curve in the direction sought with a large enough effect; inconclusive = small, poorly fitted or top-dose-only effect, or another doubt; inactive = no such curve, though single readings can be large; an effect the other way counts as inactive or inconclusive. Potency is read from the fitted curve at half-maximal effect.

SMILES | KB-3-1 tox | ELG1 repair inh | MCF10A rerep | KB-V1 cytotox | SW480 rereplic | ELG1-Luc inh | ELG1-Luc MMS | ELG1 5-FU | ELG1 MMS viab | ELG1 unstim viab | others
NC(=S)Cc1nc(-c2ccc(Cl)cc2)cs1 | i | 3.2% | ? | i | -14.3% | nt | nt | nt | nt | nt
Cn1cc(S(=O)(=O)c2ccc(Cl)cc2)c(=O)c2cc(F)c(N3CCOCC3)cc21 | i | nt | nt | i | nt | nt | nt | nt | nt | nt
COc1cc(SC)ccc1C(=O)Nc1ccc(C)cc1 | ? | ? | 1.6% | ? | 6.3% | nt | nt | nt | nt | nt
Cc1onc(-c2ccccc2Cl)c1C(O)c1ccc(F)cc1 (configuration not stated) | i | -3.3% | -4.9% | i | -0.4% | nt | nt | nt | nt | nt
CC1CCc2nc(-c3cc4ccc(O)cc4oc3=O)sc2C1 (configuration not stated) | ? | nt | nt | i | nt | nt | nt | nt | nt | -1.0% | ELG1 FLuc counter=52.8%;FLuc enzyme=0.184µM*
O=C(OCC(=O)N1CCc2ccccc2C1)c1c(F)cccc1Cl | i | ? | -5.4% | i | -3.1% | nt | nt | nt | nt | -2.7%
COc1ccc(CN2C(=O)CCC2(C)c2nnnn2C2CCCCC2)cc1 (configuration not stated) | i | nt | nt | ? | nt | nt | nt | nt | nt | nt
COc1ccc(C2CC(c3c(O)cc(C)oc3=O)=NCCS2)c(OC)c1 (configuration not stated) | 0.291µM* | ? | 1.12µM* | 0.366µM* | ? | nt | nt | nt | nt | -15.1%
O=C(Nc1ccccc1)c1cn(-c2ccccc2)nc1-c1ccccc1 | i | nt | nt | i | nt | nt | nt | nt | nt | nt
O=c1[nH]c(SCc2ccc(F)cc2)nc2c1CCCC2 | i | nt | nt | i | nt | nt | nt | nt | nt | nt
CCOC(=O)c1c(C)noc1-c1ccc(Br)o1 | i | 7.0% | ? | i | -40.1% | nt | nt | nt | nt | nt
COc1cc(C)c(CN2CCN(CC(=O)Nc3ccccc3C(=O)NC3CC3)CC2)cc1OC | i | 3.66µM* | 3.3% | i | -18.5% | 3.97µM* | 28.1µM* | ? | -18.5% | 2.7%
Cc1nn(Cc2cccc(C(=O)Nn3cc([N+](=O)[O-])cn3)c2)c(C)c1[N+](=O)[O-] | i | -1.1% | ? | ? | -80.9% | nt | nt | nt | nt | nt
O=C(CNS(=O)(=O)c1ccc(F)c(Cl)c1)N1CCCC1 | i | 6.0% | 9.0% | i | ? | nt | nt | nt | nt | nt
O=C(Nc1nc(-c2ccc(F)c(F)c2)cs1)c1cnccn1 | i | 4.1% | 6.4% | i | 0.6% | nt | nt | nt | nt | nt
COc1ccc(NC(=O)c2csc(Cc3ccc(Cl)cc3)n2)cc1 | i | ? | 12.5% | i | -6.3% | nt | nt | nt | nt | nt
O=C(NC(=S)N1CCCCCC1)C1CC1 | i | 1.6% | 2.9% | i | 0.9% | nt | nt | nt | nt | nt
C=CC[C@@H](CC(=O)N[C@H](CO)Cc1ccccc1)C(=O)NC[C@H](OC(=O)[C@@H](CC=C)Cc1ccc(F)cc1)c1ccccc1 | i | 4.61µM* | 0.1% | ? | 0.6% | ? | 9.96µM* | ? | 3.1% | -4.3%
Cc1ccc(NC(=O)C2CCN(c3ncnc4c3nc3n4CCCCC3)CC2)cc1Cl | ? | 2.31µM* | 14.6µM* | i | ? | 9.97µM* | 17.7µM* | ? | -13.7% | ? | ELG1 FLuc counter=-0.9%;FLuc enzyme=-0.3%
O=C(C1=C[C@H](c2ccc3c(c2)OCO3)C[C@H](OCCCCO)O1)N1CCN(Cc2ccccc2)CC1 | i | 7.5% | -1.3% | ? | 7.6% | -35.0% | ? | -1.1% | ? | -6.2% | ELG1 FLuc counter=-4.3%;FLuc enzyme=-5.7%
Cc1c(C(=O)Nc2nccs2)oc2ccc(Br)cc12 | 5.8µM* | ? | ? | 8.2µM* | 10.4% | nt | nt | nt | nt | -8.4%
COc1ccc(OC)c(CNC(=O)c2nn(C)c3c2CS(=O)(=O)c2ccccc2-3)c1 | i | 3.26µM* | 1.3% | i | -5.7% | 11.2µM* | 25.4% | 9.3% | -8.9% | ?
COc1ccc(OC)c(Nc2nc(NCc3ccco3)nc(N)c2[N+](=O)[O-])c1 | i | ? | ? | i | -41.9% | 0.628µM* | -8.3% | ? | -8.0% | -11.2%
CCOc1ccc(NC(=O)c2nc(S(=O)(=O)Cc3ccc(F)cc3)ncc2Cl)cc1 | i | nt | nt | ? | nt | nt | nt | nt | nt | nt
CC[C@@H](CC1CCCCC1)C(=O)N(Cc1ccccc1)c1ccccc1 | i | -2.9% | 14.3% | ? | -3.8% | nt | nt | nt | nt | nt
S=C(c1ccc(-c2ccccc2)cc1)N1CCOCC1 | i | -14.7% | 7.5% | i | -4.4% | nt | nt | nt | nt | nt
COc1ccccc1C(=O)NCC(=O)N1CCN(S(=O)(=O)c2ccc3c(c2)OCCO3)CC1 | i | 8.1% | 25.8% | i | -7.6% | nt | nt | nt | nt | nt
